# TSHR ag: agonists of human thyroid stimulating hormone receptor | 0.48% of 73,000 active | HEK293-CNG-TSHR cells (CNG channel as cAMP sensor), membrane potential dye, cAMP | P16473 | AID 926 | Potency, µM (doses to about 57.1 µM), without a hit: at the top dose activation, usual class: activators; active = well fitted activation curve with a large enough effect in the main read-out, with a control signal flat, not every such curve was filed as active; inconclusive = small, poorly fitted or top-dose-only effect, or a change in a side signal; inactive = no such curve, though single readings can be large or run the other way; % of control where 0% means no effect;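 note: the control signal comes from parental cells without the receptor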
# Target sequence (P16473 whole entry, looked up): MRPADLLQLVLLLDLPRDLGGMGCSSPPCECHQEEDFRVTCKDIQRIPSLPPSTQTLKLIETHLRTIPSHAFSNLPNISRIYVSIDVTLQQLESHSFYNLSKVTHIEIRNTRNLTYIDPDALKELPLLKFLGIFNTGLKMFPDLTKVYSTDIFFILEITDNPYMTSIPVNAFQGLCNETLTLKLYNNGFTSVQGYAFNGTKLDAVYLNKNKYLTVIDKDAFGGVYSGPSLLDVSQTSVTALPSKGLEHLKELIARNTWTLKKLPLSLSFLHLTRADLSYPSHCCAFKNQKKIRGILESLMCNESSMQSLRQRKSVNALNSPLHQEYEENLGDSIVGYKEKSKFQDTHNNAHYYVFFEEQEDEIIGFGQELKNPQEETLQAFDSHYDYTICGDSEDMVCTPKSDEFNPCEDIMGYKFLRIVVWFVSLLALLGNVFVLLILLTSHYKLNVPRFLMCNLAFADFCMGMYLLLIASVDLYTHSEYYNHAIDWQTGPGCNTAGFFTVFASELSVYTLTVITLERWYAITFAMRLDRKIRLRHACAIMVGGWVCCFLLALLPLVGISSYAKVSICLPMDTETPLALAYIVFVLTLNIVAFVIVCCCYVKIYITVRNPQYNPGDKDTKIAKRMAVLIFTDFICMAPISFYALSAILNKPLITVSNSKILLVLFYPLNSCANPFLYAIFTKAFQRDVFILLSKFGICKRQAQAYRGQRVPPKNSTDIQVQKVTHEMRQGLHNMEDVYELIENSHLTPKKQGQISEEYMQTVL
#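 cAMP rise detected as CNG-channel membrane depolarization by fluorescent dye (emission 590 nm), 30 min after compound, following 60 min dye loading containing 100 uM RO 20-1724 at room temperature. Cells: TSHR/CNG HEK 293, with parental CNG HEK 293 as control.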
# GBA mod: alters purified human glucocerebrosidase activity | P04062 | Potency, µM | AID 360 | 1.1% of 48,000 active | purified enzyme, resorufin glucoside fluorescence (screen aimed at inhibitors), 20 min; in the data active = potency below about 15 µM; inconclusive = mostly about 16 µM to 33 µM;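 note: the screen sought inhibitors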
#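 Wild-type enzyme at 0.2 nM final in 50mM citric acid/KH2PO4, 10mM sodium taurocholate, 0.01% tween-20, pH 5.9, with resorufin beta-D-glucopyranoside at 30 uM final. Compounds titrated, 20 min at RT, red fluorescence read; AC50 from titration.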
# HEK293 cAMP ctrl: counter-screen for TSHR agonists: cAMP increase in parental HEK293 | parental HEK293 CNG cAMP sensor, membrane potential fluorescence | 2.5% of 73,000 active | Potency, µM (titrated, usually from 57.1 µM), for inactives: top-dose activation, usual class: activators; active = well fitted activation curve with a large enough effect; inconclusive = small, poorly fitted or top-dose-only effect; inactive = no such curve, though single readings can be large or run the other way; note: % of control where 0% means no effect; nearly all actives have a fitted effect of over 55% in size
#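 Counterscreen for endogenous-receptor signalling: CNG-channel HEK 293 cells report cAMP rise by membrane depolarization. After 60 min dye equilibration with 100 uM RO 20-1724, compounds incubated 30 min before bottom-read fluorescence at 590 nm.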
# PK Bst: modulators of Bacillus stearothermophilus pyruvate kinase; AID 361; purified pyruvate kinase, luminescence ATP production; ribose 5-phosphate activator present at AC10; Potency, µM; 1.2% of 51,000 active; in the data active = potency below about 11 µM; inconclusive = mostly about 12 µM to 25 µM;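 the screen sought inhibitors and activators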;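 note: scaled between full activation by ribose 5 phosphate and full inhibition by luteolin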
# The depositor's hits bear a star; i = inactive; ? = inconclusive; nt = not tested or not shown; [ ] = another dose, or the depositor's remark. Compounds with a hit are over-represented: about 4% of the library has one in this group of screens. Potency is the fitted concentration of half-maximal effect.
SMILES,TSHR ag,GBA mod,HEK293 cAMP ctrl,PK Bst
O=C(NCC1CCCO1)c1cc(-c2ccco2)nc2ccccc12 (stereo unspecified),18.1%,>76.9,20.8%,>57
CCn1c(SCc2ccc(OC)cc2)nnc1-c1ccncc1,?,>76.9,25.1µM*,>57
CCn1c(SCC(=O)c2cc(OC)ccc2OC)nnc1-c1ccncc1,?,>76.9,25.1µM*,>57
CCCN(CCC)S(=O)(=O)c1cc(Br)cc2c1N(C(=O)CC)CC2,?,>76.9,25.1µM*,>57
CC(=O)Nc1ccc(C(=O)Nc2ccc(S(=O)(=O)NCC3CCCO3)cc2)cc1 (stereo unspecified),-5.9%,i,6.7%,>57
CCCCOC(=O)Cn1c(=N)n(CCC)c2ccccc21,?,11.1*,?,>57
COc1ccc(NC(=O)c2cc(-c3ccc(C)o3)nc3ccccc23)cc1OC,?,>76.9,25.1µM*,3.67*
O=C(O)C[C@H](Cc1ccc2c(c1)OCO2)C(=O)O,7.0%[11.4 µM],nt,0.3%[11.4 µM],nt
CCOc1ccc(OCc2cccc(C(=O)O)c2)cc1,2.9%,>76.9,3.1%,0.761*
CCOC(=O)CC(=O)CSc1nc2ccc(C)cc2cc1C#N,-6.3%,12.7*,5.2%,?
CC(/C=C/C=C(C)/C=C/C(=O)O)=C\C=C\C=C(C)\C=C\C=C(C)\C=C\C(=O)O,-0.1%,nt,31.1%,nt
Cc1cccc(-c2nnc(SCc3nc4ccccc4[nH]3)n2Cc2ccco2)c1,?,>76.9,12.6µM*,>57
COC(=O)[C@@]1(Cc2ccc(OC)cc2)[C@H]2c3cc(C(=O)N4CCCC4)n(Cc4ccsc4Br)c3C[C@H]2CN1C(=O)c1ccccc1,?,nt,2.51µM*,nt
O=C(c1noc2c1CCc1ccccc1-2)N1CCOCC1,-7.4%,>76.9,-0.7%,>57
Cc1cc(Nc2nc3ccccc3[nH]c2=O)n(-c2ccccc2)n1,?,>76.9,?,>57
CN1CC[C@@]2(CCN3CCc4c(oc5ccccc45)[C@@H]3C2)N(C)C1=O,4.8%,nt,9.6%,nt
NCCC1([N+](=O)[O-])CCNCC1,-0.7%[11.4 µM],nt,1.8%[11.4 µM],nt
S=C([S-])NCCNC(=S)[S-].[Zn+2],4.2%,nt,28.0%,nt
Fc1ccc(CNc2nc(-c3ccco3)cc(C(F)(F)F)n2)cc1,?,>76.9,?,>57
COC(=O)CSc1nc2cc(C)ccc2cc1C#N,5.4%,>76.9,9.9%,i
CCOC(=O)C1CCN(c2nc3ccccc3nc2C(C#N)C(=O)OC(C)COC)CC1 (stereo unspecified),nt,nt,nt,5.59*
COc1ccccc1/C=N/n1cnnc1,-4.2%,nt,5.3%,nt
N#Cc1cc2ccccc2nc1SCC(=O)Nc1ccc(S(=O)(=O)N2CCCC2)cc1,?,>76.9,?,>57
COC(=O)COc1ccc(S(=O)(=O)Nc2ccc3c(c2)OCCO3)cc1Cl,4.4%,13.9*,5.8%,>57
Nc1nc(SCc2ccccc2[N+](=O)[O-])c2[nH]cnc2n1,-1.0%[11.4 µM],nt,-1.4%[11.4 µM],nt
SMILES,TSHR ag,GBA mod,HEK293 cAMP ctrl,PK Bst
N#CCSc1nnc(COc2cccc3ccccc23)n1-c1ccccc1,?,nt,12.6µM*,>57
C=CCn1cnc2c(c1=O)c1nc3ccccc3nc1n2/N=C/c1cccc(OC)c1OC,-6.1%,6.6*,-7.9%,?
COC(=O)CC[C@@H](C)[C@H]1CC[C@H]2[C@H]3CC[C@H]4C[C@@H]5CC[C@@]4(C)C3(O5)[C@@H](Br)[C@@H](Br)[C@@]12C,-1.0%[11.4 µM],nt,4.9%[11.4 µM],nt
Cn1cnc([N+](=O)[O-])c1SCC(=O)O,-5.0%[11.4 µM],nt,5.6%[11.4 µM],nt
CCC(=C(CC)c1ccc(O)cc1)c1ccc(O)cc1,0.8%[25.6 µM],nt,16.0%[25.6 µM],nt
CCOc1ccc(NS(=O)(=O)c2ccc(C)c(C(=O)O)c2)cc1,6.2%,nt,-3.4%,nt
CCOC(=O)c1cccc(NC(=O)C2CCCN2S(=O)(=O)c2cccc3cccnc23)c1 (stereo unspecified),-2.7%,nt,0.6%,nt
COCCNc1nc(C(C)(C)C)nc2c1nnn2Cc1ccccc1Cl,?,>76.9,2.51µM*,>57
O=C(CN(CCc1ccccc1)C(=O)Cn1nnc(-c2cccs2)n1)NCc1ccco1,?,i,25.1µM*,>57
CCOC(=O)CNc1c(-c2ccc(O)cc2)nc2ccc(Cl)cn12,-5.2%,4.11*,-19.7%,nt
Nc1nonc1-c1nc2ccccc2n1CC(=O)NC1CCCC1,?,>76.9,6.31µM*,>57
CCCCC/C=C\C[C@H](O)/C=C\c1cccc(C[C@H](O)CCCCO)n1,-3.7%,nt,11.4%,nt
CCOc1ccc(NC(=O)c2ccccc2CO)cc1,11.5%,>76.9,5.0%,nt
CCOc1ccc2noc3c2c1C(=O)c1ccccc1-3,-15.0%,nt,-5.6%,nt
COc1ccc2nc(SCC(=O)N3CCCCCC3)c(C#N)cc2c1,nt,>76.9,23.9%,nt
COC(=O)c1c(-c2ccc(F)cc2)csc1NC(=O)c1ccco1,?,nt,3.98µM*,nt
COc1cccc(C(=O)Nc2ccc(S(=O)(=O)NCc3ccco3)cc2)c1,2.9%,>76.9,13.7%,>57
OCC(CO)(CBr)CBr,?,nt,-27.6%,nt
COc1ccc(/C=N/n2c(N)nc3ccccc32)cc1OC,10.1%,>76.9,20.3%,8.38*
COc1ccc(NC(=O)C2CCN(S(=O)(=O)c3cccc4cccnc34)CC2)cc1OC,7.5%,nt,-6.0%,nt
CC(=O)N(CCP(=O)(c1ccccc1)c1ccccc1)Cc1ccco1,?,nt,31.6µM*,nt
COc1ccccc1-c1cc(C(F)(F)F)nc(N2CCN(c3ccccc3)CC2)n1,9.0%[11.4 µM],>76.9,11.0%,>57
COc1nc(-c2ccccc2)ccc1-c1noc(-c2ccccc2)n1,19.1%,>76.9,5.4%,nt
COc1ccc(C(c2nnnn2Cc2cccs2)N2CCN(c3ccccc3F)CC2)cc1 (stereo unspecified),?,>76.9,20µM*,>57
O=C(CN1C(=O)COc2ccccc21)N(Cc1cccnc1)Cc1ccccc1F,?,nt,10µM*,>57
COC(=O)[C@@]1(Cc2ccccc2)[C@H]2c3cc(C(=O)N4CCCC4)n(Cc4c(CO)[nH]cc(C)c4=O)c3C[C@H]2CN1C(=O)c1ccccc1,9.2%,nt,15.9%,nt
COCCn1c(SCc2ccc(C(=O)OC)o2)nc2cc(Cl)ccc2c1=O,?,>76.9,20µM*,>57
COc1ccc(-c2cc(C(=O)NCc3cccs3)no2)cc1OC,29.7%,nt,2.4%,nt
O=c1cc(CSc2nnc(-c3cccs3)n2Cc2ccccc2)nc2sc3ccccc3n12,?,nt,10µM*,>57

# Screening data (PubChem)
